The assay has as its system Plasmodium falciparum. Put plainly: GSK_TCMDC: Inhibition of Plasmodium falciparum 3D7 in whole red blood cells, using parasite LDH activity as an index of growth. Test compounds present at 2uM. The class given is functional.
Turning to `CC[C@H](C)CNC(=O)c1cccc(-c2cccc(CNCC3CNCCCO3)c2)n1.O=C(O)C(F)(F)F` (stereo not given in full), the Inhibition came to 91%.

In the case of `O=C(C=Cc1ccc(-c2ccccc2)cc1)N1CCC(CCN2CCC(c3c[nH]c4ccccc34)CC2)CC1`, the Inhibition came out at 87%. Under `CC(C)OC(=O)c1cccnc1SCC(=O)Nc1ccc(C(F)(F)F)cc1Cl` stands 97%; under `NCc1ccc(CNCc2ccc(-c3ccc(-c4nc5cc(C(F)(F)F)ccc5[nH]4)s3)cc2)cc1.O=C(O)C(F)(F)F`, 95%; under `COc1ccc2nccc([C@@H](O)CN3CCC(NCC4COc5ccccc5O4)CC3)c2c1.O=C(O)C(=O)O` (stereo not given in full), 98%.

For `CN1CCC(NC(=O)c2cc(Oc3ccc4c(c3)CCN4C(=O)Nc3cccc(C(F)(F)F)c3)ccn2)CC1.O=C(O)C(F)(F)F`, the Inhibition was found to be 92%. Under `Cn1nc(-c2ccc(S(=O)(=O)N3CCC(CCN4CCC(c5c[nH]c6ccccc56)CC4)CC3)s2)cc1C(F)(F)F` stands 94%; under `CN(C)CCc1coc2ccc(C(=O)Nc3ccc(-c4ccc(O)cc4)cc3)cc12`, 100%. The same measure for `COc1cc(Nc2ccnc3ccc(C(F)(F)F)cc23)ccc1OCCCc1ccccc1`: 99%. The same measure for `CC(C)C[C@@H](/C=N/N1CC(=O)NC1=O)NC(=O)[C@H](CC(C)C)NC(=O)c1ccc(OCCN2CCOCC2)cc1`: 94%. Regarding `Cc1cc(N2CCC(NS(=O)(=O)c3ccccc3)CC2)nc(Nc2cccc(C#N)c2)n1.O=C(O)C(F)(F)F`, the Inhibition stood at 93%. Under `COc1ccc(Oc2ccc(-c3c(O)cc(C)nc3C)cc2)cc1` stands 93%. The same measure for `Cl.O=C(NC1CCN(CC2(c3ccc(Cl)cc3)CCCCC2)CC1)c1cc[nH]n1`: 98%. The same measure for `CCn1c(-c2nonc2N)nc2cnc(Oc3cccc(NC(=O)c4ccc(OCCN5CCCC5)cc4)c3)cc21`: 92%; for `O=C(CCCCCNC(=O)c1ccc(O)c(-c2ccc(Cl)c(Cl)c2)c1)NCCN1CCCCC1`: 93%. `CN1CCC(Oc2ccc(CN3CC[C@H](NC(=O)c4ccc(Cl)c(Cl)c4)C3)c3ccccc23)C1.O=C(O)C(F)(F)F` (stereo not given in full) came in with an Inhibition of 100%. As for `OC(COCc1ccc(-c2ccccc2)cc1)CN1CCCCC1` (stereo not given), the Inhibition is recorded as 99%. Under `O=C(Nc1ccc([N+](=O)[O-])cc1)c1nn(-c2ccccc2)cc1/N=C/c1cccc(O)c1` stands 98%; under `COc1cc(OC)cc(C(=O)N2CCOC(CCN3CCC(c4ccccc4)CC3)(c3ccc(Cl)c(Cl)c3)C2)c1` (stereo not given), 85%; under `Cc1cccc2nc(-c3ccc(-c4cccc(C(=O)NCCN5CCCC5)c4)s3)[nH]c12`, 94%. Under `CCOc1cc(C)ccc1N1CCN(CCN2CCC(NC(=O)c3ccc(-c4ccc(C#N)cc4)cc3)CC2)CC1` stands 84%. Under `COc1ccccc1N1CCN(CCCCNC(=O)c2ccc(NC(=O)c3cc(Cl)cc(Cl)c3)cc2)CC1` stands 100%; under `Cl.O=C(Nc1ccc(C(=O)Nc2ccc(C3=NCCN3)cc2)cc1)Nc1ccc(C2=NCCN2)cc1`, 94%; under `COc1ccc(-c2ccc3c(-c4cccc(S(C)(=O)=O)c4)cnc(N)c3c2)cc1`, 89%.

`O=C(Cc1c[nH]cn1)Nc1cccc(-c2cccc(-c3nc4cc(F)ccc4[nH]3)c2)c1` had an Inhibition of 100%.

For the compound `CCCCCCn1c(Sc2ccc(C#N)c([N+](=O)[O-])c2)nnc1-c1cccs1`, the Inhibition amounted to 97%. Under `Cl.O=C(Oc1ccc(C2CNCCc3c2cc(OC(=O)c2ccc(O)cc2)c(OC(=O)c2ccc(O)cc2)c3Cl)cc1)c1ccc(O)cc1` (stereo not given) stands 90%; under `CCN1CCN(Cc2ccc(NC(=O)c3cc4ccc5cccnc5c4[nH]3)cc2)CC1`, 100%. With `CC(C)CN1CCCN(Cc2cccc(NC(=O)c3ccc(-c4ccccc4)cc3)c2)CC1.O=C(O)C(F)(F)F`, the Inhibition came to 99%.

In the case of `COc1ccc2[nH]ccc(=NN=Cc3cccc(C)n3)c2c1`, the Inhibition was determined as 100%. The same measure for `CC(=O)c1ccccc1C(=O)N1CCOc2ccc(C(O)C(c3ccccc3)c3ccccc3)cc2C1` (stereo not given): 96%. Under `CC=CC1CCNC(C(O)c2ccnc3ccc(OC)cc23)C1` (stereo not given) stands 91%; under `COc1cccc(-c2cccc(-c3ccc(NC(=O)c4ccc([N+](=O)[O-])o4)cc3)n2)c1`, 97%.

The compound `O=C(Nc1ccc(-c2cccc(-c3nc4cc(F)ccc4[nH]3)c2)cc1)Nc1ccc(F)c(F)c1F` registered an Inhibition of 100%. The same measure for `CCn1cc(CN2CCCC(C(=O)Nc3ccc(-c4nc5ccccc5[nH]4)cc3)C2)cn1` (stereo not given): 100%. In turn, `Cc1cc(NCC(c2ccccc2)c2ccccc2)nc(NCc2ccc(C(F)(F)F)cc2)n1` had an Inhibition of 100%.

The compound `O=C(/C=C/c1ccc(Cl)c(Cl)c1)NCCCCN1CCCN(C(=O)Nc2ccc(C(F)(F)F)cc2)CC1` displayed an Inhibition of 94%. The same measure for `COc1ccc2nc(C)cc(NCc3ccc4ccccc4c3)c2c1.Cl`: 100%; for `c1ccc(COc2ccc(COc3ccc(Cn4ccnc4)cc3)cc2)cc1`: 86%. The same measure for `COc1ccc2oc(=O)c(C#N)c(O)c2c1`: 99%.

One may read the Inhibition as the change of the read-out against control, counted positive when it falls. Low readings indicate a response near the control, high ones a response far below the control.

Source of the values: ChEMBL document CHEMBL1157539, “Thousands of chemical starting points for antimalarial lead identification” (Nature, 2010).
